In PubChem BioAssay AID2235 (The Scripps Research Institute Molecular Screening Center, 2010) one finds inhibition data, which are given here for 51 compounds.

Structures are written as SMILES. In all, about 320,000 compounds went through this assay and about 2,800 (0.88%) were called active.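 How the source made its calls: active means inhibition above the mean inhibition of all tested compounds plus 3 SD, computed separately for each screening campaign (cut at about 15% in these data); inactive means the rest.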 This excerpt belongs to a sample that is enriched for actives.

In the assay the target is Serine/threonine-protein phosphatase PP1-alpha catalytic subunit (Homo sapiens) (UniProt P62136). The experiment in a line: inhibition of human PP1 catalytic subunit – biochemical, fluorescence, OMFP substrate, single point, counter-screen for PP5 inhibitor project, primary screen (AID 2235). As to conditions: purified PP1alpha, at 6.7 µM, hits give high values.
Sequence of Serine/threonine-protein phosphatase PP1-alpha catalytic subunit (Homo sapiens) (P62136 whole entry, looked up): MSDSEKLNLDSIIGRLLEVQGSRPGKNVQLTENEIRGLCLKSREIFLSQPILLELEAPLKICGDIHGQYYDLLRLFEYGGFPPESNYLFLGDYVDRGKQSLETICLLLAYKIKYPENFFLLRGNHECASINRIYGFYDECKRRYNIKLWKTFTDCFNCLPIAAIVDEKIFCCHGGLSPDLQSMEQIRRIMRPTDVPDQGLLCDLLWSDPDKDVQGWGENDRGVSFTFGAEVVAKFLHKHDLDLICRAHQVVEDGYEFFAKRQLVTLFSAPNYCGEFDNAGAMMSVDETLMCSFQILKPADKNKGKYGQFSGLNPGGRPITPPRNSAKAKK
With `N=c1c2c3c(sc2nc2n1CCCCC2)CCCC3`, the inhibition (usually the drop in the measured response relative to a control, in per cent) was -1.9% (inactive).
With `Cc1ccc(NC(=O)N2CCC(c3nc4c(nnn4Cc4c(F)cccc4Cl)c(=O)[nH]3)CC2)cc1` the figure was 4.5% (inactive).
With `Cc1ccc(-c2cc(C(=O)Nc3nn[nH]n3)c3ccccc3n2)c(C)c1` the figure was 21.8% (active).
The result for `COc1ccccc1NC(=O)CSc1nnc(C)n1CC1CCCO1` (stereo unspecified) reads -1.67% (inactive); that for `O=C(CSc1nc2ccccc2[nH]1)N/N=C/C=C\c1ccccc1[N+](=O)[O-]`, -2.41% (inactive).
With `CCCCn1c(SCC(=O)N2CCC(C(=O)OCC)CC2)nc2cc(S(N)(=O)=O)ccc21`, the inhibition is -5.51% (inactive).
The result for `COc1ccc(S(=O)(=O)N2CCOC2CNC(=O)C(=O)NCc2ccncc2)cc1OC` (stereo unspecified) reads -2.33% (inactive); that for `Cc1ccc(C(=O)NNC(=O)c2cc3cc4ccccc4nc3s2)cc1`, 15.8% (active).
For the compound `O=C(O)c1cccc(N=NN2CCCCCC2)c1`, the inhibition is 2.62% (inactive).
With `O=C(N/N=C/C=C/c1ccco1)c1cccs1` the figure was -2.08% (inactive); with `Cc1ccc(N=C2NC(=O)c3cccc([N+](=O)[O-])c32)cc1`, -1.21% (inactive).
The result for `CC(C)(C)c1nnc(NC(=O)C2c3ccccc3Oc3ccccc32)s1` reads 1.1% (inactive).
The result for `Cc1ccc2nc(N(CCN(C)C)C(=O)C3=COCCO3)sc2c1` reads -4.21% (inactive); that for `Cc1ccc2c(c1)NCC(C(=O)NC1CCC(C)CC1)O2` (stereo unspecified), -3.3% (inactive); that for `CCCNC(=O)c1ccc(N2CCC3(CC2)CC(c2ccc(Cl)cc2)=NO3)c([N+](=O)[O-])c1`, -4.68% (inactive).
As for `O=C(C1CCCO1)N1CCN(S(=O)(=O)c2ccc(Br)cc2)CC1` (stereo unspecified), the inhibition was 0% (inactive).
With `O=C(N/N=C/c1cc([N+](=O)[O-])ccc1O)/C(=C\c1cccs1)NC(=O)c1ccccc1` the figure was 19.9% (active); with `O=C(Cn1cc(-c2nnnn2-c2ccc(Cl)cc2)c(=O)c2ccccc21)c1ccccc1`, 1.68% (inactive); with `Cc1ccc(S(=O)(=O)N2[C@@H](c3cccc(Cl)c3)C(C(=O)O)=CC[C@H]2c2ccc(Cl)c(Cl)c2)cc1`, 21.6% (active).
With `O=S(=O)(NCCc1ccccn1)c1cc(Cl)cc(Cl)c1O` the figure was -3.07% (inactive).
The result for `CN1C(=O)/C(=C/c2ccc(C(=O)NC3CCCC3)cc2)Oc2ccccc21` reads 1.1% (inactive); that for `Cc1cc(N/N=C\c2ccc(Br)cc2)nc(-n2nc(C)cc2C)n1`, 21.7% (active).
In the case of `CC(=O)c1ccc(N2CCN(S(=O)(=O)c3c(C)[nH]c(=O)[nH]c3=O)CC2)cc1`, the inhibition is -4.3% (inactive).
The result for `CS(=O)(=O)C1=NN2C(=N)/C(=C\c3ccc(OCCOc4ccccc4)cc3)C(=O)N=C2S1` reads 12.2% (inactive).
With `O=C(OCC1O[C@@H](OC(=O)c2cc(O)c(O)c(O)c2)[C@@H](OC(=O)c2cc(O)c(O)c(O)c2)[C@@H](OC(=O)c2cc(O)c(O)c(O)c2)[C@@H]1OC(=O)c1cc(O)c(O)c(O)c1)c1cc(O)c(O)c(O)c1` (stereo partly specified) the figure was 82.4% (active); with `CC(C)(C)c1ccc(Oc2ccc(N)cc2)cc1`, 1.18% (inactive); with `Cc1ccc(-c2nn(-c3ccccc3)cc2C(=O)NC2CCC(O)CC2)cc1` (stereo unspecified), -2.02% (inactive).
Consider `C=CCn1c(SCc2csc(C)n2)nc2scc(-c3ccc(C)o3)c2c1=O`, for which the inhibition is -0.82% (inactive).
`COc1ccc2nc(NC(=O)NC3CCCCC3)sc2c1`: the inhibition was 0.1% (inactive).
The result for `C=C1c2c(Cl)ccc(O)c2C(O)=C2C(=O)[C@]3(O)C(O)=C(C(N)=O)C(=O)[C@@H](N(C)C)[C@@H]3[C@@H](O)C12` (stereo partly specified) reads 23.5% (active); that for `CCS(=O)(=O)N1Cc2ccccc2CC1C(=O)Nc1nc2ccc(F)cc2s1` (stereo unspecified), 3.36% (inactive); that for `O=c1cc(O)nc(SCc2ccccc2Cl)[nH]1`, 3.47% (inactive).
The result for `NC1=NC(c2ccc([N+](=O)[O-])cc2)N(c2ccc(F)cc2)C(N)=N1` (stereo unspecified) reads 1.43% (inactive); that for `Cc1ccc(S(=O)(=O)CCC(=O)OCc2ccccc2)cc1`, -6.27% (inactive).
With `Cc1cccnc1NC(=O)c1cccc(S(=O)(=O)N2CCN(c3ccc(F)cc3)CC2)c1` the figure was -3.22% (inactive); with `COc1cc(C2C(C(=O)c3ccco3)=C(O)C(=O)N2c2cc(C)on2)ccc1OCc1ccccc1` (stereo unspecified), 13.9% (inactive).
Consider `CC(C)Cn1c(N)c(C(=O)COC(=O)CN2C(=O)C3CC=CCC3C2=O)c(=O)n(C)c1=O` (stereo unspecified), for which the inhibition is -0.85% (inactive).
`CC1(C)CC(=O)C(N=Nc2ccc(S(=O)(=O)N3CCCCCC3)cc2)=C(O)C1`: the inhibition was -0.81% (inactive).
For `COc1cccc(NC(=O)Cn2c3ccccc3c3nc4n(c(=O)c32)CCS4)c1`, the inhibition was -2.19% (inactive).
The result for `CCOC(=O)Cn1c(-c2cccnc2Cl)nc2ccccc21` reads 2.18% (inactive); that for `N=c1n(Cc2ccc(Cl)cc2)c2ccccc2n1CC(O)c1ccco1` (stereo unspecified), 21.9% (active); that for `CCOc1ccc(-n2c(SCC(=O)Nc3ccc(OC)cc3)nc3sc4c(c3c2=O)CCN(C)C4)cc1`, 11.8% (inactive).
With `O=C(CCCN1C(=O)/C(=C/c2cccs2)SC1=S)Nc1ccc(O)cc1`, the inhibition is -0.73% (inactive).
The result for `CC(=O)N1CCCc2cc(S(=O)(=O)N3CCCC(C(=O)N4CCN(c5cccc(Cl)c5)CC4)C3)ccc21` (stereo unspecified) reads -0.49% (inactive); that for `O=C(N=C1SC2CS(=O)(=O)CC2N1c1cc(Cl)ccc1Cl)C1CC1` (stereo unspecified), 18.9% (active); that for `c1ccc(C2CNCc3c2ccc2ccccc32)cc1` (stereo unspecified), 3.78% (inactive).
`CN=C(c1ccccc1)c1c(C)cccc1C`: the inhibition was 2.55% (inactive).
With `Cc1ccc(-c2cnc(NC(=O)CCC(=O)N(C)Cc3ccccc3)n2C)cc1` the figure was -3.93% (inactive); with `COc1ccc(-c2nn(-c3ccccc3)cc2/C=C\C(=O)Nc2ccc(C(=O)O)cc2)cc1`, 23.8% (active).
In the case of `Cc1cc(C)c(S(=O)(=O)NCC(c2ccc3c(c2)OCO3)N2CCOCC2)c(C)c1` (stereo unspecified), the inhibition was -3.95% (inactive).
With `CCCCCCCC(=O)NC(Nc1ccccc1OC)C(Cl)(Cl)Cl` (stereo unspecified) the figure was 4.91% (inactive).
